DRD3 agonist – agonists of human D3 dopamine receptor. P35462. D3R DiscoveRx beta-arrestin cells, luminescence, 90 min. max activation, %. actives 0.58% (n = 410,000); in the data active means max activation above about 30%
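Agonist mode: compounds and dopamine controls were applied to plated cells for 90 min at 37 degrees C after an overnight attachment at 1500 cells/well. Luminescent read-out followed 30 - 60 minutes at room temperature with DiscoveRx detection reagent.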
D3 antag – D3 dopamine receptor (human) antagonism; P35462; D3R cells, DiscoveRx beta-arrestin luminescence, antagonist mode; active compounds read low; max response, negative = inhibition, %; actives 2.5% (n = 360,000); in the data active means max response below about -50%
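Cells expressing the human receptor were seeded at 1500 cells/well, incubated overnight at 37 degrees C in 5% CO2, then exposed to library compounds with dopamine controls for 90 minutes at 37 degrees C before luminescent detection.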
D1 agonist – human D1 receptor agonism | P21728 | HEK293 T-REx D1 cells, calcium flux, agonist mode | activation, % at 2 µM | actives 1% (n = 360,000); in the data active means activation above about 30%
Target sequence (P21728 whole entry, looked up): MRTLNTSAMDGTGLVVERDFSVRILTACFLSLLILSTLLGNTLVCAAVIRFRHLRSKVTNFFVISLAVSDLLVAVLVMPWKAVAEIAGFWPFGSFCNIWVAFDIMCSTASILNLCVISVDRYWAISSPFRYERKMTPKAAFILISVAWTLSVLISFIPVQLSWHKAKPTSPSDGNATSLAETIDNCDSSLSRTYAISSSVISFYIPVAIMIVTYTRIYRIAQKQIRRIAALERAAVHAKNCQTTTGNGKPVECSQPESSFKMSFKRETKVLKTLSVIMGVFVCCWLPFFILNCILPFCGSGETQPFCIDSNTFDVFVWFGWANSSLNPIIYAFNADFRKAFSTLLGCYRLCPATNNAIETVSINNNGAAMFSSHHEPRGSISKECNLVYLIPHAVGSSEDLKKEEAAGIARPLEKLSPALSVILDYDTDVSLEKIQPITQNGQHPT
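Inducible HEK293 T-REx D1 cells, force-coupled to calcium signalling, were plated at 4000 cells/well with tetracycline and held overnight at 30 C. After no-wash calcium dye loading, compound-evoked calcium rise over 180 s flagged agonists.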
D1 potentiator – human D1 dopamine receptor positive modulation | actives 0.036% (n = 360,000) | P21728 | potentiation, % at 10 µM | AID 504651 | HEK293 TREx D1 cells, calcium flux, dopamine EC20 potentiation; in the data active means potentiation above about 30%
D1 antagonist – blocks dopamine activation of the human D1 receptor; P21728; HEK293 TREx D1 cells, calcium flux, dopamine EC80; active compounds read low; activity change, negative = inhibition, % at 10 µM; actives 3.2% (n = 360,000); in the data active means activity change below about -30%
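Tetracycline-induced HEK293 T-REx cells with force-coupled D1 receptor were loaded with a no-wash calcium dye. Compound was added after a 10 s baseline and read kinetically for 180 s; EC80 dopamine was then added and calcium flux followed another 180 s.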
Large screens that a line does not name were inactive; ! = repeats disagree. A selection: hits, their analogues and other compounds. The true share with any hit is near 6.1%.

COc1ccccc1NC(=O)CCN1CCCCCC1	D3 antag -111.1
N=c1sccn1CC(=O)Nc1cccc(Oc2ccccc2)c1	none
COc1cc(OC)c(NC(=O)Nc2sc3nc4n(c(=O)c3c2C)CCC(C)CC4)cc1Cl (stereo unspecified)	none (no result: D3 antag)
CCc1ccc(NC(=O)CN2C(=O)CC(C)S(=O)(=O)c3ccccc32)cc1 (stereo unspecified)	D1 antagonist -32
O=C1CCN(Cc2ccccc2)CCN1[C@H](CSc1ccccc1)Cc1ccccc1	none
CCOC(=O)Cc1ccc(NC(=O)NCc2c(-n3cccc3)sc3c2CCCC3)cc1	none (no result: D3 antag)
Cc1nnc2ccc(N3CCN(C(=O)c4ccccc4)CC3)nn12	D1 antagonist -62
CCCn1nnc(NC(=O)c2cc3ccccc3o2)n1	none
COc1ccccc1N1CCN(Cc2cn[nH]c2-c2ccc(F)cc2)CC1	D3 antag -67, D1 agonist 60
CCc1cccc(-n2c(=O)c3cccnc3n2CC(=O)NCc2ccc(C)cc2)c1	none (no result: D3 antag)
CN(c1cccc(NS(=O)(=O)c2ccccc2)c1)S(C)(=O)=O	D1 antagonist -37
OCCN1CCN(CC(O)COc2ccc3c(c2)OCO3)CC1 (stereo unspecified)	D3 antag inconclusive
CCOc1ccc(NC(=O)CSc2nc3ccsc3c(=O)n2CCC(C)C)cc1	none (no result: D3 antag)
Cc1ccc(S(=O)(=O)N2CCN(C(=O)CSc3ccc(Cl)cc3)CC2)cc1	none
CCOc1ccccc1NC(=O)COC(=O)CNS(=O)(=O)c1ccc(C)cc1	none
COc1ccc2c(=O)c(C)c(-c3ccccc3)oc2c1CN(C)C	none (no result: D3 antag, D1 agonist, D1 potentiator, D1 antagonist)
CCOc1ccc(NC(=O)NCCCN2CCN(c3ccc(F)cc3)CC2)cc1	D1 antagonist -35.6 (no result: D3 antag)
CCCCN(C)c1c(C)nc2ccc(C(=O)N(C)CCN(C)C)cn12	D3 antag -71.4 (no result: D1 agonist, D1 potentiator, D1 antagonist)
COc1ccc(/C=C/C(=O)Nc2ccc3nc(N4CCC(C)CC4)cc(C)c3c2)cc1OC	none (no result: D3 antag)
COc1ccc(S(=O)(=O)Nc2cc(S(=O)(=O)c3ccccc3)c(O)c(C)c2C)cc1	none (no result: D3 antag)
CN(C)CCCN(C(=O)c1ccc(S(=O)(=O)N(C)C)cc1)c1nc2cc3c(cc2s1)OCO3	none
CCN1C(=O)c2ccccc2S(=O)(=O)c2ccc(C(=O)NCc3ccccc3OC)cc21	none (no result: D3 antag)
N#Cc1nc(Cc2cccc3ccccc23)oc1NCCCN1CCOCC1	D1 antagonist -42
CCCc1c(C)nc(N2CCN(c3ccc(F)cc3)CC2)[nH]c1=O	D1 antagonist -30
CC(C)c1ccccc1NC(=O)CN(c1ccccc1)S(=O)(=O)N(C)C	none (no result: D3 antag)
CCOC(=O)c1c(C)oc2nc(C)nc(NCC3CCN(Cc4ccccc4C)CC3)c12	none (no result: D3 antag)
O=C(/C=C/c1ccccc1)Nc1ccc(CN2CCOCC2)cc1	none
COc1cc(NC(=O)CCc2c(C)nn(-c3ccc(N4CCCCC4)nn3)c2C)cc(OC)c1OC	DRD3 agonist 73 (no result: D3 antag)
C=CCN=c1scc(-c2ccco2)n1/N=C/c1ccc(O)c(O)c1O	DRD3 agonist 184
CC1CCC(C(C)C)C(OC(=O)Cn2c(-c3ccc(F)cc3)[n+](C)c3ccccc32)C1 (stereo unspecified)	D3 antag -72.1
O=C(Nc1ccc(O)cc1)C1CC=CCC1 (stereo unspecified)	D1 antagonist -100
O=c1[nH][nH]c(-c2ccccc2)c1C=Nc1ccc(Cl)cc1	D3 antag inconclusive
CCOC(=O)CCSc1nc2c(c(C(F)(F)F)c1C#N)CCC2	D3 antag inconclusive, D1 antagonist -38
CCCC(c1nnnn1CCc1ccccc1)N1CCN(C(=O)c2ccco2)CC1 (stereo unspecified)	D3 antag -51.0
COc1ccc2c(c1)CCC1C2=NN(/C(C)=C/C(C)=O)C1c1cccc(F)c1 (stereo unspecified)	D3 antag -58.0
CC1CCC(C(C)C)C(OC(=O)Cn2c(-c3ccccc3)[n+](C)c3ccccc32)C1 (stereo unspecified)	none
Cc1ccc(-c2csc3nc(CN(C)Cc4ccccc4)[nH]c(=O)c23)cc1	D1 antagonist -36
COC(=O)c1ccccc1NC(=O)CCC(=O)N1CCSc2ccccc21	none
CCc1ccc(C(=O)C(C)OC(=O)CNS(=O)(=O)c2ccc(C)cc2)cc1 (stereo unspecified)	D1 agonist 32
Cc1cccc(OCC(=O)NCC2(N3CCN(C)CC3)CCCCC2)c1C	none (no result: D3 antag)
Cc1ccc(C)c(NC(=O)Cn2c(=O)n(CCC(C)C)c(=O)c3cccnc32)c1	D1 antagonist -43 (no result: D3 antag)
CCC(=O)Nc1ccc2nc(SCCOc3ccc(C)cc3OC)sc2c1	none (no result: D3 antag)
CCN(CC)c1nn2c(=O)c(C(=O)NCCc3cccc(C)c3)cnc2s1	none (no result: D3 antag)

Screening data: PubChem, National Center for Advancing Translational Sciences (NCATS)
